From PubChem BioAssay (NCI) come the findings set out here.

About 83,000 compounds went through this panel and 20% of them were active in at least one assay; those are over-represented in the sample as a whole.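 In brief: 96-well plates, 48 h treatment, single concentration, percent growth endpoint.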 Values without a mark were called inactive. Calls of active or inactive are those of the source. Rule for the calls: active = growth percent below 10; inactive = the rest.

Test systems include DU-145 prostate; K-562 leukemia; MALME-3M melanoma; MDA-MB-231 breast; RXF 393 renal; SF-268 CNS; SF-295 CNS; SF-539 CNS; UACC-257 melanoma; M14 melanoma; HCT-15 colon; HT29 colon; SNB-75 CNS; SNB-19 CNS; U251 CNS; PC-3 prostate; SK-MEL-5 melanoma; LOX IMVI melanoma; SK-MEL-28 melanoma.
What all share (test): NCI-60 one-dose screen, 48 h (100 = growth as untreated, 0 = no growth, -100 = all killed)
Common to all, as to conditions: 10 µM unless noted

As to `O=C(OCc1ccc2c(Cl)cc(Cl)c(O)c2n1)N1CCN(C(=O)c2cc3cc(F)ccc3[nH]2)CC1`, the growth with DU-145 prostate is -10.4% (active); in the test on K-562 leukemia, 13.3%; in the test with MALME-3M melanoma it was 38.2%; in the test with MDA-MB-231 breast, 28.2%; in the test on RXF 393 renal, 16.4%; in the test with SF-268 CNS, 31.1%. Further, the growth with SF-295 CNS was 25.1%; in the test on SF-539 CNS it was -20.1% (active); with UACC-257 melanoma, 25.1%; with M14 melanoma, 7.85% (active); with HCT-15 colon it was 10.6%; in the test on HT29 colon, 99.1%. The growth was 28.6% in the test on SNB-75 CNS; 50.2% with SNB-19 CNS; 8.06% (active) in the test on U251 CNS; 15.8% in the test with PC-3 prostate; -33% (active) in the test with SK-MEL-5 melanoma; 12.2% with LOX IMVI melanoma. The growth in the test on SK-MEL-28 melanoma is 60.7%.
`COc1cc2c(O)n(CCCN3CCOCC3)c3c4cnc5cccc(c(=O)c3c2cc1OC)c54`: the growth in the test on DU-145 prostate is 18%; in the test with K-562 leukemia it was 40.7%; in the test on MALME-3M melanoma, 67.4%; in the test with MDA-MB-231 breast, 48.7%; in the test on RXF 393 renal, 30.4%; in the test with SF-268 CNS, 33.1%. Also, the growth in the test on SF-295 CNS is 17.1%; in the test with SF-539 CNS, 24.5%; in the test with UACC-257 melanoma, 44%; with M14 melanoma it was 16.6%; with HCT-15 colon, 57.4%; in the test with HT29 colon, 29.2%. The growth in the test on SNB-75 CNS is 38.9%; in the test with SNB-19 CNS, 19.4%; in the test on U251 CNS, 16.9%; in the test on PC-3 prostate it was 30.6%; with SK-MEL-5 melanoma, 20.9%; with LOX IMVI melanoma, 11.3%. For the same compound, the growth in the test on SK-MEL-28 melanoma was 66.2%.
As for `CC(C)C1=NOC(=O)C1=Cc1cn(-c2ccco2)nc1-c1ccccc1`, the growth is 94.6% with DU-145 prostate; 62.1% in the test with K-562 leukemia; 104% in the test with MALME-3M melanoma; 92% in the test with MDA-MB-231 breast; 80.6% in the test on RXF 393 renal; 90.5% with SF-268 CNS. In addition, the growth is 99.2% in the test on SF-295 CNS; 99.9% in the test with SF-539 CNS; 106% in the test on UACC-257 melanoma; 85.6% with M14 melanoma; 77.8% in the test with HCT-15 colon; 86.3% in the test on HT29 colon. The growth in the test with SNB-75 CNS is 80.8%; in the test on SNB-19 CNS it was 89.8%; with U251 CNS it was 75.6%; with PC-3 prostate it was 78%; in the test with SK-MEL-5 melanoma, 95.3%; with LOX IMVI melanoma, 39.3%. The growth with SK-MEL-28 melanoma is 99%.
On to `C=C(C)[C@@H]1CC[C@]2(C(=O)OC)CC[C@]3(C)[C@H](CC[C@@H]4[C@@]5(C)CC/C(=N\OCCC(=NCCC#N)NOCCC#N)C(C)(C)[C@@H]5CC[C@]43C)[C@@H]12`, for which the growth is 27.5% [100 µM] in the test on DU-145 prostate; 5.42% [100 µM] (active) in the test on K-562 leukemia; 25.3% [100 µM] in the test on MALME-3M melanoma; 5.09% [100 µM] (active) with MDA-MB-231 breast; -43.1% [100 µM] (active) with RXF 393 renal; 29.1% [100 µM] with SF-268 CNS. For the same compound, the growth was 36.6% [100 µM] in the test on SF-295 CNS; -2.29% [100 µM] (active) in the test on SF-539 CNS; 8.82% [100 µM] (active) in the test on UACC-257 melanoma; 26.6% [100 µM] in the test with M14 melanoma; 34.3% [100 µM] with HCT-15 colon; 3.88% [100 µM] (active) in the test with HT29 colon. Also, the growth with SNB-75 CNS was 18.4% [100 µM]; in the test with SNB-19 CNS, 28.9% [100 µM]; in the test with U251 CNS, -39.7% [100 µM] (active); with PC-3 prostate, 4.49% [100 µM] (active); with SK-MEL-5 melanoma it was -84.7% [100 µM] (active); with LOX IMVI melanoma it was 14.6% [100 µM]. In addition, the growth in the test on SK-MEL-28 melanoma was 29.2% [100 µM].
Consider `COc1ccc2c(c1)C(C)Cc1c(ncnc1-n1cnc3ccccc31)N2C` (stereo not given), for which the growth in the test on DU-145 prostate was 23.7%; in the test on K-562 leukemia it was 14.2%; with MALME-3M melanoma, 92.3%; in the test on MDA-MB-231 breast, 12.9%; with RXF 393 renal it was 12.8%; in the test with SF-268 CNS, 37.4%. Also, the growth was 13.6% with SF-295 CNS; 4.91% (active) in the test with SF-539 CNS; 67.2% in the test with UACC-257 melanoma; 18.3% in the test with M14 melanoma; 16.1% with HCT-15 colon; -17.8% (active) in the test on HT29 colon. For the same compound, the growth in the test on SNB-75 CNS was 37.5%; in the test on SNB-19 CNS it was 33.4%; in the test on U251 CNS it was 21.4%; in the test with PC-3 prostate, 17.5%; in the test on SK-MEL-5 melanoma, 11.2%; in the test with LOX IMVI melanoma, 26.6%.
Regarding `Cc1ccc2c(n1)C(=O)C(Cl)=C(Nc1ccc(N3CCN(C)CC3)cc1)C2=O`, the growth in the test on DU-145 prostate was -18.7% (active); in the test on K-562 leukemia, -12.3% (active); in the test with MALME-3M melanoma, -75.5% (active); in the test with MDA-MB-231 breast, -62.8% (active); with RXF 393 renal it was 62.8%; in the test with SF-268 CNS, 77.7%. For the same compound, the growth in the test with SF-295 CNS was 99.4%; in the test with SF-539 CNS, -24.5% (active); in the test with UACC-257 melanoma it was 57.2%; in the test on M14 melanoma, 73.8%; in the test on HCT-15 colon, 70.4%; in the test with HT29 colon it was 66.4%. The growth is -53.8% (active) with SNB-75 CNS; 94.6% with SNB-19 CNS; 8.47% (active) in the test with U251 CNS; 68.7% in the test on PC-3 prostate; 10.4% in the test with SK-MEL-5 melanoma; -95.4% (active) in the test on LOX IMVI melanoma. Moreover, the growth in the test on SK-MEL-28 melanoma was 30.3%.
For the compound `C[C@H]1[C@H](C)CC[C@]2(C(=O)O)CC[C@]3(C)C(=CC[C@@H]4[C@@]5(C)C/C(=C/c6ccco6)C(=O)C(C)(C)[C@@H]5CC[C@]43C)[C@H]12`, the growth in the test with DU-145 prostate is -73.1% [100 µM] (active); in the test on K-562 leukemia, 7.11% [100 µM] (active); in the test on MALME-3M melanoma it was -86% [100 µM] (active); with MDA-MB-231 breast it was -81.5% [100 µM] (active); in the test with RXF 393 renal it was -84% [100 µM] (active); with SF-268 CNS it was -58.7% [100 µM] (active). Further, the growth with SF-295 CNS is -79.4% [100 µM] (active); with SF-539 CNS it was -80.1% [100 µM] (active); in the test on UACC-257 melanoma, -39.1% [100 µM] (active); in the test with M14 melanoma, -43.6% [100 µM] (active); in the test with HCT-15 colon, -71.2% [100 µM] (active); with HT29 colon, -67.9% [100 µM] (active). Besides, the growth in the test with SNB-75 CNS was -55.9% [100 µM] (active); with SNB-19 CNS, -52.6% [100 µM] (active); in the test with U251 CNS it was -64.5% [100 µM] (active); in the test with PC-3 prostate, -67.1% [100 µM] (active); in the test with SK-MEL-5 melanoma, -91.7% [100 µM] (active); with LOX IMVI melanoma it was -91.7% [100 µM] (active).
As to `CC1(C)CC[C@]2(C(=O)O)CC[C@]3(C)[C@H](CC[C@@H]4[C@@]5(C)CCC(=O)C(C)(C)[C@@H]5CC[C@]43C)[C@H]2[C@H]1OC(=O)C(F)(F)F`, the growth is -53.4% [100 µM] (active) with DU-145 prostate; 1.66% [100 µM] (active) with K-562 leukemia; -65% [100 µM] (active) in the test with MALME-3M melanoma; -62.3% [100 µM] (active) in the test with MDA-MB-231 breast; -82.1% [100 µM] (active) in the test on RXF 393 renal; -92.4% [100 µM] (active) with SF-268 CNS. In addition, the growth with SF-295 CNS was -62.5% [100 µM] (active); in the test with SF-539 CNS, -86% [100 µM] (active); with UACC-257 melanoma it was -87% [100 µM] (active); in the test on M14 melanoma, -35.2% [100 µM] (active); in the test with HCT-15 colon it was -64% [100 µM] (active); with HT29 colon, -37.7% [100 µM] (active). Further, the growth in the test with SNB-75 CNS was -36.5% [100 µM] (active); in the test with SNB-19 CNS, -78.4% [100 µM] (active); in the test with U251 CNS, -71.4% [100 µM] (active); with PC-3 prostate it was -56.4% [100 µM] (active); in the test with SK-MEL-5 melanoma it was -94.2% [100 µM] (active); in the test with LOX IMVI melanoma, -99.1% [100 µM] (active). In the test with SK-MEL-28 melanoma, the growth was -58.5% [100 µM] (active).
